Screens deposited in PubChem BioAssay by National Center for Advancing Translational Sciences (NCATS).
a7 integrin act: qHTS for Activators of Integrin-Mediated Alleviation for Muscular Dystrophy. alpha7betagal myoblasts, beta-gal FDG fluorescence, 48 h. Potency, µM (top dose mostly 38.3 µM), usual class: activators. 0.064% of 350,000 active. AID 624291, 2012; further: nearly all actives have a fitted effect of over 60% in size
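alpha7betagal+/- myoblasts (passage 13, 250/well) treated 48 h at 37C with compounds at 1:260 dilution of DMSO stock. Lysed, then beta-galactosidase activity read as FDG fluorescence (ex 480/em 540) after 30 min, with pre-read for autofluorescence.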
GLP1R ag: qHTS of GLP-1 Receptor Agonists; Glucagon-like peptide 1 receptor (Homo sapiens), P43220; HEK293 GLP-1R CRE-luciferase, luminescence, 4-6 h; cells express a hypersensitive GLP-1R form; Potency, µM (doses to about 45.6 µM), hits mostly activators; 0.007% of 380,000 active
Target sequence (P43220 whole entry, looked up): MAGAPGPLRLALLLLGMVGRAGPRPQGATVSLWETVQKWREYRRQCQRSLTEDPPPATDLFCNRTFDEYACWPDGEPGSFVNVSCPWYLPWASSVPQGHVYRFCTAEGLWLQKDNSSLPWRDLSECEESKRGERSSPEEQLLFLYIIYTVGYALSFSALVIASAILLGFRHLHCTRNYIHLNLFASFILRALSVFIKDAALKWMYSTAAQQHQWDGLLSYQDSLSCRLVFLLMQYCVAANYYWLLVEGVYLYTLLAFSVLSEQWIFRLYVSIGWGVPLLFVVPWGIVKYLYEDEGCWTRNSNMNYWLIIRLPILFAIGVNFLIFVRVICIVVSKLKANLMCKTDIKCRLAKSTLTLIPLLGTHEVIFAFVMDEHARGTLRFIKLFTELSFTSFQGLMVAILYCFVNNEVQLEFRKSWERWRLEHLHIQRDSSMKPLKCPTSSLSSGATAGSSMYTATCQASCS
GLP1R inv ag: qHTS of GLP-1 Receptor Inverse Agonists (Inhibition Mode). Glucagon-like peptide 1 receptor (Homo sapiens), P43220. HEK293 GLP-1R CRE-luciferase, luminescence, 24 h; GLP-1R form is constitutively active. Potency, µM (highest dose often 38.3 µM), most hits filed as inhibitors. 1.6% of 410,000 active; further: nearly all actives have a fitted effect of over 55% in size
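Luminescence readout: a drop in cAMP-driven luciferase signal flags inverse agonism at a constitutively active GLP-1R stably expressed in HEK293. Compound exposure lasted 24 hr at 37 deg C, 5% CO2.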
HEK293 tox: qHTS of GLP-1 Receptor Inverse Agonists: Cytotox Screen. HEK293 cAMP-luciferase reporter cells, luminescence, 24 h. Potency, µM (doses to about 38.3 µM), actives largely listed as inhibitors. 0.13% of 410,000 active;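 further: loss of luciferase light is scored as toxicity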
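Luminescence readout: signal drop marks cytotoxicity. Plated cells grew 12 h at 37 °C, 5% CO2, received 23 nL compound for 24 h, then got luciferase reagent, read after 12 min at RT.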
BRCA1 expr act: qHTS Assay to Identify Small Molecule Activators of BRCA1 Expression. MCF7-BRCA1-FFLuc reporter, luminescence, 48 h; response scale: scaled: vehicle 0%, 10 µM genistein 100%. Potency, µM (series often up to 46.1 µM), most hits filed as activators. 1.1% of 380,000 active. AID 624202, 2012; further: nearly all actives have a fitted effect of over 80% in size
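Luminescence from a BRCA1-driven firefly luciferase in MCF7 cells was the read-out, taken 15 min after substrate addition following 48 h compound exposure at 37 °C. Data were normalized to a 10 microM genistein control and DMSO vehicle.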
Each line names hits and unclear results; the compound was inactive in the other large screens. This is a sample that favours compounds with a hit; in the whole collection about 2.7% have one here. The call rests on the fitted dose curve; in most records, active means well fitted curve in the direction sought with a large enough effect; inconclusive means small, poorly fitted or top-dose-only effect, or another doubt; inactive means no such curve, though single readings can be large; an effect the other way counts as inactive or inconclusive.

N/C(=N\OC(=O)c1cccc(F)c1)c1ccccn1	none
CCOC(=O)c1cc(-c2ccc(C)cc2)n(CCCC(=O)Nc2cc(C)ccc2C)c1	none (no result: a7 integrin act, GLP1R ag, BRCA1 expr act)
CN(CC(=O)Nc1ccc(F)cc1)C(=O)c1cc2c(s1)CCCCC2	GLP1R inv ag 10µM
CC(C)n1c(Nc2ccccc2)nc2ccccc21	GLP1R inv ag 11.2µM
COc1ccc(-n2c(C)n[nH]c2=O)cc1	none
Oc1ccc(N=Nc2ccccc2)cc1	BRCA1 expr act 8.91µM
CSc1ccccc1C(=O)N(C)Cc1ccccc1	none
COC(=O)c1ccc(NC(=S)NC2CCc3ccccc32)cc1 (stereo not given)	GLP1R inv ag 10µM, HEK293 tox inconclusive
CN(C)C(=O)CSc1nnc(CCN)o1	none
COc1ccc(-c2csc(NC(=O)CSc3nc(C)cs3)n2)cc1	BRCA1 expr act 12.6µM
COc1ccccc1Nc1nn2c(=O)c3ccc(C(=O)NC4CCCCC4)cc3nc2s1	none (no result: a7 integrin act)
CC1CCCN(c2ccc(C(=O)NCc3ccccc3)cn2)C1 (stereo not given)	GLP1R inv ag inconclusive, BRCA1 expr act 6.31µM
C=C(C)CNC(=S)N/N=C/c1ccc(N2CCOCC2)cc1	GLP1R inv ag 10µM, HEK293 tox inconclusive
CCOc1ccc(-c2cn3c(n2)sc2cc(C(=O)NC(C)C45CC6CC(CC(C6)C4)C5)ccc23)cc1 (stereo not given)	none (no result: a7 integrin act, GLP1R ag, BRCA1 expr act)
COc1ccc2oc(C(=O)NCc3ccccc3CN3CCCC3)c(C)c2c1	GLP1R inv ag inconclusive
Cc1cccc(C)c1NC(=O)c1cc(S(=O)(=O)N2CCCc3ccccc32)ccc1F	GLP1R inv ag 3.2µM (no result: a7 integrin act, GLP1R ag, BRCA1 expr act)
Cc1ccc(CSc2ncnc3c2cnn3-c2ccc(C)cc2)cc1	BRCA1 expr act 4.5µM
CCOC(=O)c1c(C)c(C(=O)NCc2ccc(Cl)cc2)c(C)n1CC	none (no result: a7 integrin act, GLP1R ag, BRCA1 expr act)
Cc1ccc(C)c(C(Nc2ccccc2)c2ccc3ccc(C)nc3c2O)c1 (stereo not given)	GLP1R inv ag 5.6µM (no result: a7 integrin act, GLP1R ag, BRCA1 expr act)
O=C(CSc1n[nH]c(-c2ccccc2)n1)c1ccccc1	none
CCOC(=O)N1CCC(NC(=O)c2ccc3c(c2)N=C(C)c2c(C)ccc(C)c2S3)CC1	GLP1R inv ag inconclusive, HEK293 tox inconclusive
CNc1nc(-c2ccc3c(c2)CCN3C(=O)CC(C)(C)C)c(C)s1	GLP1R inv ag inconclusive, BRCA1 expr act 11µM
O=C(Nc1cccc(Cl)c1)N1CCN2C(=O)c3ccccc3C12c1ccccc1 (stereo not given)	GLP1R inv ag 8.91µM, HEK293 tox inconclusive
COC(=O)c1ccc(C23CC4(C2)[C@H](CN(Cc2cccnc2)[C@@H]4c2ccccc2)C3c2ccccc2)cc1 (stereo not given in full)	GLP1R inv ag 8.9µM
Cc1ccc(C(=O)NCCNc2ccc([N+](=O)[O-])cc2C(F)(F)F)cc1	GLP1R inv ag 10µM, HEK293 tox inconclusive
Cc1nn(C)cc1/C=N/NC(=S)Nc1ccc(Cl)cc1Cl	none
O=C(Nc1ccccc1)Nc1cc(Cl)cc(Cl)c1	GLP1R inv ag 2.8µM, HEK293 tox inconclusive
Cn1ccc2cc(S(=O)(=O)N3CCCN(C(=O)Nc4ccc(Br)cc4)CC3)ccc21	GLP1R inv ag inconclusive (no result: a7 integrin act)
CC(C(=O)O)c1ccc(N2Cc3ccccc3C2=O)cc1 (stereo not given)	GLP1R inv ag 6.31µM (no result: a7 integrin act)
CC(=O)N(CCCc1ccc(C(C)(C)C)cc1)CCCN(C)C	GLP1R inv ag inconclusive
Cc1ccccc1Nc1c(-c2ccco2)nc2c(C)cccn12	GLP1R inv ag inconclusive (no result: a7 integrin act, GLP1R ag, BRCA1 expr act)
O=C(Nc1ccccc1)Nc1csc2ccccc12	GLP1R inv ag 8.91µM
CCOC(=O)c1c(NC(=O)c2cc3nc(-c4ccc(OC)cc4)cc(C(F)(F)F)n3n2)sc(C)c1C	none (no result: a7 integrin act, GLP1R ag, BRCA1 expr act)
CCOC(=O)c1[nH]c(C)c(C(=O)NC(CC)Cc2ccccc2)c1C (stereo not given)	none (no result: a7 integrin act, GLP1R ag, BRCA1 expr act)
O=C(O)c1cc(N/N=C/c2ccc(-c3ccccc3)cc2)ccc1Cl	a7 integrin act inconclusive, BRCA1 expr act inconclusive
CCCCCOc1ccc(Br)cc1CSC(=N)N	GLP1R inv ag inconclusive, HEK293 tox 10µM
C/C(=N\Nc1ccc(Cl)c(C(=O)O)c1)c1cccc([N+](=O)[O-])c1	a7 integrin act inconclusive, BRCA1 expr act 14.1µM
CCCn1c(C2CCCN2c2nc(-c3cccc(Br)c3)cs2)nc2ccccc21 (stereo not given)	GLP1R inv ag inconclusive, HEK293 tox 4.5µM
COc1cc(OC)cc(-c2noc(-c3csc([C@H]4C[C@H](O)[C@@H](CO)O4)n3)n2)c1	BRCA1 expr act 3.2µM (no result: a7 integrin act)
O=C(NCCC(=O)N1CCCCCCC1)c1ccc(Br)cc1	GLP1R inv ag inconclusive
CCSc1nc2c(cnn2-c2ccccc2)c(=O)n1N	BRCA1 expr act 5.01µM
Cc1ccc(NCc2nc3ccccc3n2C)cc1C	BRCA1 expr act 7.94µM
CN1CC[C@H](CN2c3ccccc3Sc3ccccc32)C1	none (no result: a7 integrin act, GLP1R inv ag, HEK293 tox)
CC(C)OCCCNC(=S)N1CCC(C(=O)c2ccc(Cl)cc2)CC1	GLP1R inv ag inconclusive
Cc1c2ccccc2nc2c(F)c(N(C)C)c(F)c(F)c12	BRCA1 expr act 12.6µM
Cc1ccc2c(c1)/C(=C/c1ccccc1)C(=O)N2	GLP1R inv ag inconclusive
Cc1cc(NC(=O)c2c(-c3c(F)cccc3Cl)noc2C)no1	GLP1R inv ag inconclusive
N/C(Cc1ccc(Cl)cc1)=N\OC(=O)c1ccc2ccccc2c1	GLP1R ag inconclusive, GLP1R inv ag 7.9µM, HEK293 tox inconclusive
Cc1ccc(Cn2nc(C)cc2C(=O)Nc2ccccc2Cl)cc1	BRCA1 expr act 4µM
CCN(Cc1ccccc1)Cc1c(O)ccc2c(=O)c(-c3ccccc3Cl)c(C(F)(F)F)oc12	none (no result: a7 integrin act, GLP1R ag, BRCA1 expr act)
CN1CCN(CCCNC(=O)c2cnn(-c3ccccc3)c2-n2cccc2)CC1	none (no result: a7 integrin act, GLP1R ag)
CCOC(=O)C(=NCCOC)NNc1cc(Cl)ccc1Cl	GLP1R inv ag 2.82µM
NC(C(=O)O)C(O)c1ccc(O)c(O)c1 (stereo not given)	none (no result: a7 integrin act, GLP1R inv ag, HEK293 tox, BRCA1 expr act)
C/C(=N\NC(=O)c1c(Cl)cnn1C)c1ccc(NC(=O)c2ccc(Br)o2)cc1	a7 integrin act inconclusive, BRCA1 expr act 10µM
O=C(CC1S/C(=N/N=C2CCCCCC2)NC1=O)Nc1ccccc1F (stereo not given)	HEK293 tox inconclusive
Cc1ccc(-n2nnc(-c3cccnc3Cl)n2)cc1	BRCA1 expr act 3.5µM
